Source: PubChem BioAssay (NCI)
Compounds without any hit were thinned out: in the full panel of roughly 83,000, 20% have a hit.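 Each cell line was grown in a 96-well plate and treated with one concentration of compound for 48 hours. Values below 10 were considered active.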 A number with no mark means an inactive call. Activity calls are given as the source filed them.

How the values were obtained:
Test in all cases: NCI-60 one-dose screen, 48 h (100 = growth as untreated, 0 = no growth, -100 = all killed)
Conditions in all cases: 10 µM unless noted
EKVX NSCLC = test system: EKVX NSCLC
SN12C renal = test system: SN12C renal
UO-31 renal = test system: UO-31 renal
TK-10 renal = test system: TK-10 renal
ACHN renal = test system: ACHN renal
CAKI-1 renal = test system: CAKI-1 renal
A498 renal = test system: A498 renal
CCRF-CEM leukemia = test system: CCRF-CEM leukemia
MOLT-4 leukemia = test system: MOLT-4 leukemia
SR leukemia = test system: SR leukemia
RPMI-8226 leukemia = test system: RPMI-8226 leukemia
OVCAR-8 ovarian = test system: OVCAR-8 ovarian
OVCAR-5 ovarian = test system: OVCAR-5 ovarian
OVCAR-4 ovarian = test system: OVCAR-4 ovarian
SK-OV-3 ovarian = test system: SK-OV-3 ovarian
IGROV1 ovarian = test system: IGROV1 ovarian
OVCAR-3 ovarian = test system: OVCAR-3 ovarian
HS 578T breast = test system: HS 578T breast
NCI/ADR-RES ovarian = test system: NCI/ADR-RES ovarian

Row | SMILES | growth (EKVX NSCLC) [%] | growth (SN12C renal) [%] | growth (UO-31 renal) [%] | growth (TK-10 renal) [%] | growth (ACHN renal) [%] | growth (CAKI-1 renal) [%] | growth (A498 renal) | growth (CCRF-CEM leukemia) | growth (MOLT-4 leukemia) | growth (SR leukemia) | growth (RPMI-8226 leukemia) [%] | growth (OVCAR-8 ovarian) [%] | growth (OVCAR-5 ovarian) [%] | growth (OVCAR-4 ovarian) | growth (SK-OV-3 ovarian) | growth (IGROV1 ovarian) | growth (OVCAR-3 ovarian) | growth (HS 578T breast) | growth (NCI/ADR-RES ovarian)
1 | CC[C@]12C=CCN3CC[C@@]4(c5cc(NC(=O)CCC(=O)O[C@H]6CC[C@H]7[C@@H]8CCC9=CC(=O)CC[C@@H]9[C@H]8CC[C@]67C)c(OC)cc5N(C)[C@H]4[C@@](O)(C(=O)OC)[C@@H]1OC(C)=O)[C@@H]32 | 73.4 | 81.5 | 53.6 | 97.4 | 87.2 | 67.8 | 71.6% | 62.7% | 40.3% | 40% | 54.6 | 75.6 | 96.1 | 67% | 104% | 61.6% | 80.8% | 73.9% | 80.1%
2 | COc1ccc(C(=O)NNc2nc(Cl)nc(N3CCN(C(c4ccccc4)c4ccccc4)CC3)n2)cc1 | 82.4 | 21.1 | 87 |  | 22.8 | 21.2 |  | -8.69% (active) | -39.2% (active) | -29.6% (active) | 84.2 | 34.1 | 96.9 | 20.5% | 101% | -59.7% (active) | -71.5% (active) | 67.1% | 50%
3 | N#Cc1c(NC(=O)NCc2ccccc2)sc2c1CCCC2 | 57.8 | 35.3 | 47.2 | 49.1 | 46.2 | 38.1 |  | 16.6% | 17.7% | 23.3% | 17.7 | 26.8 | 46 | 48.4% | 35.1% | 28.8% | -15.7% (active) | 9.64% (active) | 11.1%
4 | COc1ccc(Cc2cnc(NC(=O)c3ccc4c(c3)OCCO4)s2)cc1 | 37.7 | 30.7 | 54.8 | 41 | 27.9 | 27.8 | -6.31% (active) | 13.5% | 11.6% | 3.32% (active) | 15.8 | 16.9 | 26.1 | 41.2% | 33.4% | 20.2% | 6.58% (active) | 31.7% | -1.17% (active)
5 | CN[C@@H](C)C(=O)N[C@H]1CCS[C@H]2CC(C)(C)[C@@H](C(=O)N[C@H]3c4ccccc4C[C@H]3OCC#CC#CCO[C@@H]3Cc4ccccc4[C@@H]3NC(=O)[C@H]3N4C(=O)[C@@H](NC(=O)[C@H](C)NC)CCS[C@H]4CC3(C)C)N2C1=O | 121 | 97.8 | 97.8 | 130 | 106 | 99.9 |  | 25.1% | 95.5% | 36.1% | 71.2 | 77.3 | 109 | -33.1% (active) | -71.6% (active) | 116% | 86.2% | 82.2% | 
6 | O=C1Nc2ccc(F)cc2/C1=C\c1c(-c2ccccc2)nc2ccccn12 | 61.8 | 80.4 | 46.6 |  | 53.4 | 34.3 | 43.1% | 57.7% | 51% |  | 86.5 | 74.7 | 73.7 | 94.6% | 80.7% | 47.6% | 66.4% | 71.8% | 38.1%
7 | N=C1C(c2nc3ccccc3s2)=C(O)CN1c1cc(Cl)cc(Cl)c1 | 82.4 | 86.2 | 60.2 | 115 | 73.4 | 78 | 98.5% |  | 29.4% | 7.21% (active) |  | 67.2 | 87 | 131% | 99.4% | 52.5% | 87.2% | 52.7% | 78.9%
